# Measurements as given in PubChem BioAssay.
# The source made the active and inactive calls. Unless noted, how the calls were made is not given here.
# Legend:
# [1] = anti-His antibody binders, primary screen, artefact control for SMM control protein annotation, biochemical, small-molecule microarray, 635 nm fluorescence (AID 1128); conditions: anti-His Alexa647 antibody binding, higher = more signal;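 further: score merges feature fluorescence with signal-to-noise for each printed compound spot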
# [2] = tested on: Human papillomavirus type 1a E7 protein (residues 1-88); test: HPV1a E7 small-molecule binders, primary screen, biochemical, small-molecule microarray, residues 1-88, 635 nm (AID 1129); conditions: small-molecule microarray binding, fluorescence 635 nm; higher = more signal
# [3] = target: Focal adhesion kinase 1 (Homo sapiens) (UniProt Q05397); test: small-molecule microarray binders of FAK, primary screen, biochemical, 635/667 nm fluorescence, BSA, DTT (AID 1130); conditions: PTK2 binding, 635 nm fluorescence, higher = more signal;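 further: composite of spot emission at 667 nm and signal to noise over triplicate slides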
# [4] = tested on: Fibrinogen (Alexa647-labelled); test: fibrinogen binders on compound microarrays, profiling panel, artefact control for SMM control-protein annotation, biochemical, small-molecule microarray, 635/667 nm fluorescence (AID 1131); conditions: fibrinogen-A647 binding fluorescence, higher = more signal;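 further: z-score merges 667 nm fluorescence with per-spot signal-to-noise over triplicate slides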
# [5] = target: Follistatin (Homo sapiens) (UniProt P19883); test: follistatin binders on small-molecule microarrays, primary screen, biochemical, small-molecule microarray, 635/667 nm fluorescence (AID 1132); conditions: FST binding, 635 nm fluorescence, higher = more signal
# [6] = target: Fibroblast growth factor 2 (Homo sapiens) (UniProt P09038); test: FGF2 binders on small-molecule microarrays, primary screen, biochemical, small-molecule microarray, 635/667 nm fluorescence (AID 1133); conditions: small-molecule microarray binding, FGF2, fluorescence 635/667; higher = more signal
# [7] = mitochondrial membrane potential change in A549 cells, profiling panel, cell-based, JC-1 fluorescence, basal, 24 h, 100 nL (AID 1138); conditions: higher = more signal;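 further: A549 lung adenocarcinoma cells under basal conditions with no added stimulus; test concentration not given here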
# [8] = tested on: Lefty1; test: Lefty1 binders on small-molecule microarrays, primary screen, biochemical, small-molecule microarray, 635/667 nm fluorescence (AID 1139); conditions: small-molecule microarray binding, fluorescence 635/667; higher = more signal
# [9] = tested on: wheat germ agglutinin (Triticum aestivum), Alexa647-labelled; test: wheat germ agglutinin binders on compound microarrays, profiling panel, artefact control for SMM control-protein annotation, biochemical, small-molecule microarray, 635/667 nm fluorescence (AID 1140); conditions: WGA-A647 binding, 635 nm fluorescence, higher = more signal;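 further: score merges 667 nm feature emission with signal to noise over triplicate slides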
# [10] = target: Luciferin 4-monooxygenase (Photinus pyralis) (UniProt P08659); test: firefly luciferase enzyme inhibitors, primary screen, biochemical, luminescence, purified enzyme, 2006 set (AID 1141); conditions: SteadyGlo luminescence, 30 min, higher = more signal, called active from +8 up or from −8 down;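 further: cell-free assay with purified firefly luciferase at 100 ng per well in PBS; test concentration not given here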
# [11] = tested on: Wnt5a (protein binding on small-molecule microarray); test: Wnt5a binders on small-molecule microarray, primary screen, biophysical, 635/667 nm fluorescence (AID 1142); conditions: 635 nm fluorescence, higher = more signal;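 further: fluorescence read at 667 nm with signal to noise per printed feature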
# [12] = cell viability in Huh7 cells, primary screen, cytotoxicity control for HCV replication inhibitor project, CellTiter-Glo luminescence, basal, 48 h (AID 1143); conditions: Huh7 HCV replicon, higher = more signal, called active from +8 up or from −8 down;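 further: Huh7 hepatoma cells carrying a hepatitis C replication reporter with no stimulus; test concentration not given here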
# [13] = P. aeruginosa biofilm formation inhibitors, primary screen, PAO1 strain, BacTiter-Glo luminescence, LB-PBS (AID 1144); conditions: 12 h, higher = more signal
# [14] = CREB reporter modulators without forskolin, primary screen, cell-based, PC12, CRE-LacZ reporter, unstimulated (AID 1145); conditions: no forskolin, luminescence, 4.5 h, higher = more signal, called active from +8 up or from −8 down
# [15] = CREB reporter modulators under forskolin, primary screen, cell-based, PC12, CRE-LacZ reporter, forskolin-stimulated (AID 1146); conditions: luminescence, 4.5 h, higher = more signal, called active from +8 up or from −8 down;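 further: PC12 cells with 6xCRE LacZ reporter stimulated by forskolin 10 µM; beta-galactosidase reporter signal reflecting CREB driven transcription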
# [16] = target: Streptavidin (Streptomyces avidinii) (UniProt P22629); test: streptavidin binders on small-molecule microarray, primary screen, artefact control for SMM compound annotation, biophysical, 635/667 nm fluorescence (AID 1147); conditions: streptavidin binding, higher = more signal;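 further: signal reflects streptavidin binding to arrayed compounds as a control protein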
# [17] = small-molecule binders of probe aInhba, primary screen, biochemical, small-molecule microarray, 635/667 nm fluorescence (AID 1148); conditions: higher = more signal;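 further: score merges 667nm spot fluorescence with signal-to-noise for antibody binding to printed compounds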
# [18] = target: Torsin-1A (Homo sapiens) (UniProt O14656); test: torsin A binders from cell lysate, primary screen, small-molecule microarray, wild-type, 635/667 nm (AID 1149); conditions: COS7 hTOR1A-WT lysate, 635 nm fluorescence, higher = more signal
# [19] = target: Torsin-1A (Homo sapiens) (UniProt O14656); test: small-molecule binders of mutant TOR1A in lysate, primary screen, cell lysate, small-molecule microarray, COS7 lysate, 635/667 nm fluorescence (AID 1150); conditions: COS7 hTOR1A mutant lysate, 635 nm fluorescence, higher = more signal;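 further: score pools 667 nm emission and signal to noise measuring lysate protein binding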
# [20] = tested on: Sonic hedgehog protein (Shh); test: small-molecule binders of Shh protein, primary screen, biochemical, small-molecule microarray, 635/667 nm fluorescence (AID 1151); conditions: small-molecule microarray binding, 635 nm fluorescence; higher = more signal;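 further: Shh protein binding to compounds spotted on small-molecule microarray slides; score combines spot fluorescence intensity with signal-to-noise across triplicate slides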
# Luciferin 4-monooxygenase (Photinus pyralis), sequence (P08659 whole entry, looked up): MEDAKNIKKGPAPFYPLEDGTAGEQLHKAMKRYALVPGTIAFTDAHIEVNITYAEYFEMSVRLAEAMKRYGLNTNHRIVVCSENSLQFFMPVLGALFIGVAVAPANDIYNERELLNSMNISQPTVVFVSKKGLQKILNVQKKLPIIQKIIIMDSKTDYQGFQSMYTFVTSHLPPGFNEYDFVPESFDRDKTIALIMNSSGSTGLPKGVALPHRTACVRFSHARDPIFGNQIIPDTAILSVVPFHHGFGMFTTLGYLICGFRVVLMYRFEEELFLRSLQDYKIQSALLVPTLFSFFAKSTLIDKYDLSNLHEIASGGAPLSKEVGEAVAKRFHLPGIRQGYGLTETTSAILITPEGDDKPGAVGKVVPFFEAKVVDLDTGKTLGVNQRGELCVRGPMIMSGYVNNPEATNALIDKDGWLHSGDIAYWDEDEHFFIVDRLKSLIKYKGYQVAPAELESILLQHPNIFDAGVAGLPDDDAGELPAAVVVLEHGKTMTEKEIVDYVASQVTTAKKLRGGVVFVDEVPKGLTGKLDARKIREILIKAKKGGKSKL
# Torsin-1A (Homo sapiens), sequence (O14656 whole entry, looked up): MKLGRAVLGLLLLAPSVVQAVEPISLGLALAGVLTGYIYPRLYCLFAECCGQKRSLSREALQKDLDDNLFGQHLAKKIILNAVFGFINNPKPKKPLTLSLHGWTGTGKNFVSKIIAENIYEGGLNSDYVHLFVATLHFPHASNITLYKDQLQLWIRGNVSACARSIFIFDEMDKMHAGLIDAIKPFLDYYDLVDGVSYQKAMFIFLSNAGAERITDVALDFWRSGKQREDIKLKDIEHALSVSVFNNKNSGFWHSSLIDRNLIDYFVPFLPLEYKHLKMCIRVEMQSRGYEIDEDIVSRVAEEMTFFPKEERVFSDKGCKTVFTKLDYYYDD
# Focal adhesion kinase 1 (Homo sapiens), sequence (Q05397 whole entry, looked up): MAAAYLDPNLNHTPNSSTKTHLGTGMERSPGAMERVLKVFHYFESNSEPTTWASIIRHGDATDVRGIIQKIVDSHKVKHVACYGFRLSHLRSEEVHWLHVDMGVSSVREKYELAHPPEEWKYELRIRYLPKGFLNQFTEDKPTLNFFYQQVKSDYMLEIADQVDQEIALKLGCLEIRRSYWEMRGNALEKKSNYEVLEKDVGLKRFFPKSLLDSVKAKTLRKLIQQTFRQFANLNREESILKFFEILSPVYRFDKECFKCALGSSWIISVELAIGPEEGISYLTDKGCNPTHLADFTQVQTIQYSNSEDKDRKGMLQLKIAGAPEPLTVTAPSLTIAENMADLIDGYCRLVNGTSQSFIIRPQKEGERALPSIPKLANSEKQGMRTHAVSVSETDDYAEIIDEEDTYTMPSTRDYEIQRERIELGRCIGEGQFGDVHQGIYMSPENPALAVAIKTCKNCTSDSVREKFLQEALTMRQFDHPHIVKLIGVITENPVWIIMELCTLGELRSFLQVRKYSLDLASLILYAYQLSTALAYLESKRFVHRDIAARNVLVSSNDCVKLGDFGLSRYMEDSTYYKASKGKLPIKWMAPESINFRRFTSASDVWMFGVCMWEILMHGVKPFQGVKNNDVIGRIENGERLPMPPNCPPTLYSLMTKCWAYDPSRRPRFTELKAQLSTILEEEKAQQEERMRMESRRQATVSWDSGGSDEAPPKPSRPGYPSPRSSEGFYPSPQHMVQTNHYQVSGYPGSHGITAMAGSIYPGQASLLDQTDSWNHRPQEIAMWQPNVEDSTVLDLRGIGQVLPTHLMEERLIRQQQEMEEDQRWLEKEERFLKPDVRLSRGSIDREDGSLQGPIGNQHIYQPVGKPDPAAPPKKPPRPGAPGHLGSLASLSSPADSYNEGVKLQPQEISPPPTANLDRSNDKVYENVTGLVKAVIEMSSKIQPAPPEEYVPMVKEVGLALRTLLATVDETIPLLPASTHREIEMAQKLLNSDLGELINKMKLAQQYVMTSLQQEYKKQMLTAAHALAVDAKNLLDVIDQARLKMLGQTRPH
# Follistatin (Homo sapiens), sequence (P19883 whole entry, looked up): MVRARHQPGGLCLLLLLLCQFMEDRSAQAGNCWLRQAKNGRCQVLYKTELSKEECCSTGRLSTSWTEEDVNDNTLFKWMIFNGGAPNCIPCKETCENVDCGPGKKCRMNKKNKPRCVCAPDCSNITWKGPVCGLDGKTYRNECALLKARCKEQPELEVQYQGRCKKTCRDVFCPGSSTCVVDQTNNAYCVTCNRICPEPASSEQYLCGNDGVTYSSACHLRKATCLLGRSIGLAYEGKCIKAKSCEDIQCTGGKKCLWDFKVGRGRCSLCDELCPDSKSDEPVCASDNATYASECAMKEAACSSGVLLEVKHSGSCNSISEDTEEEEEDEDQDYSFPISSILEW
# Streptavidin (Streptomyces avidinii), sequence (P22629 whole entry, looked up): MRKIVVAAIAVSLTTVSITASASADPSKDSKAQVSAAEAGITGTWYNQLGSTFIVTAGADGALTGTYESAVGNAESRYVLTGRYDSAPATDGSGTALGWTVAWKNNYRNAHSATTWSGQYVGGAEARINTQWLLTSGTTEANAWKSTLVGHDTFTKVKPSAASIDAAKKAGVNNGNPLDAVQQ
# Fibroblast growth factor 2 (Homo sapiens), sequence (P09038 whole entry, looked up): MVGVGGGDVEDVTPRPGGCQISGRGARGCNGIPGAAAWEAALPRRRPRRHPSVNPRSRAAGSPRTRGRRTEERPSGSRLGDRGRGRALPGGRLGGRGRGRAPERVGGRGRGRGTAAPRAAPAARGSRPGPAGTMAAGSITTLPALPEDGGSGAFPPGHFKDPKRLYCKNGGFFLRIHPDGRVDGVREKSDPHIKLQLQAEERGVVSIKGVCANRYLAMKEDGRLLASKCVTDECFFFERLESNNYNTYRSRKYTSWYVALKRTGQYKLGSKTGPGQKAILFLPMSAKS
Structure (SMILES),composite z-score [1],composite z-score [2],composite z-score [3],composite z-score [4],composite z-score [5],composite z-score [6],z-score [7],composite z-score [8],composite z-score [9],z-score [10],composite z-score [11],z-score [12],z-score [13],z-score [14],z-score [15],composite z-score [16],composite z-score [17],composite z-score [18],composite z-score [19],composite z-score [20]
Cc1ccc(S[C@]2(C(=O)NCc3ccccc3)CC(=O)N(C(C)C)[C@@H]2c2ccc(CO)cc2I)cc1,0.257,-0.0754,-0.19,-0.956,-0.289,-1.04,-0.224,-1.17,-0.0961,0.667 (inactive),0.292,-1.11 (inactive),0.201 (inactive),0.208 (inactive),1.95 (inactive),-0.505,0.0028,-0.0397,-0.609,-1.37
C=C(COC)/C(=C/C[C@@H](OC(=O)c1ccncc1)c1ccc(OCCO)cc1)c1cnc2ccccc2c1,0.866,1.13,0.0089,0.94,1.46,1.74,0.703,1.49,0.798,-2.4 (inactive),0.884,-3.25 (inactive),-1.28 (inactive),7.95 (inactive),0.34 (inactive),2.13,0.0419,0.77,0.327,2.09
C=C(/C(=C/C[C@@H](OC(=O)c1ccncc1)c1ccccc1OCCO)c1cc(C(=O)OC)ccc1OC)C(C)C,0.0652,1.2,0.378,-0.325,0.64,0.806,3.35,0.782,0.986,-1.47 (inactive),0.449,-2.43 (inactive),0.128 (inactive),22.5 (active),-0.267 (inactive),0.187,0.0498,0.438,1.29,0.698
C=CCN1Cc2ccccc2C[C@@]2(N=C(c3ccc(OCCCO)cc3)O[C@H]2c2ccccc2)C1=O,0.69,1.24,0.649,0.801,0.749,0.955,0.943,0.0744,0.98,-0.668 (inactive),0.762,-5.03 (inactive),-0.8 (inactive),-0.23 (inactive),-1.51 (inactive),0.0967,0.0471,0.233,0.983,1.05
CC(C)(C)N1CC=CC23O[C@@H]4C=CCOC(=O)[C@@H]4[C@H]2C(=O)N(CCCO)[C@@H]3C1=O (stereo not given in full),-1.08,-1.21,-0.595,-1.79,-1.79,-1.28,-0.908,-1.34,-1.13,-0.11 (inactive),-0.56,-1.97 (inactive),0.0204 (inactive),0.321 (inactive),0.0029 (inactive),-1.48,-0.317,0.213,-0.0267,-0.471
C=C(C(=O)CC[C@H](OC(=O)c1cccnc1)c1cccc(OCCO)c1)C(C)C,0.0024,-0.498,-0.136,-0.744,-1.01,-0.464,0.838,0.0695,-0.168,-0.894 (inactive),-0.13,-1.04 (inactive),-0.285 (inactive),17.7 (active),-0.464 (inactive),0.0502,-0.0719,1.17,-0.206,0.389
CCCCC(=C=CC[C@@H](O)c1ccc(OCCO)cc1)C[C@@H](O)COCc1ccccc1,0.0164,-0.445,-0.0498,-1.01,1.31,0.567,1.72,0.973,0.614,-1.58 (inactive),0.511,-2.32 (inactive),-0.656 (inactive),12.1 (active),-1.48 (inactive),-0.476,-0.203,0.611,0.699,1.38
COC(=O)[C@@]1(Cc2ccccc2)[C@H]2c3cc(C(=O)N4CCCC4)n(C[C@H](O)CO)c3C[C@H]2CN1C(=O)c1ccccc1,1.39,0.926,1.62,-0.455,-0.326,-0.978,0.577,-0.554,1.18,1.22 (inactive),-0.303,0.0728 (inactive),-0.367 (inactive),0.39 (inactive),0.881 (inactive),1.29,0.163,0.677,1.4,0.139
C=CCOC(=O)[C@@H]1[C@H]2C(=O)O[C@H](c3ccccc3)[C@H](c3ccccc3)N2[C@H](c2ccc(OCCOC(=O)[C@H]3C[C@H]4C(=O)N[C@@H](CCCCNC(C)=O)C(=O)N4[C@H]3c3cccc(OCCO)c3)cc2)[C@@]12C(=O)Nc1ccc(I)cc12,1.98,1.19,0.323,0.777,1.43,1.45,-1.11,1.28,-0.045,-0.662 (inactive),0.218,-0.495 (inactive),-0.929 (inactive),-0.256 (inactive),0.215 (inactive),0.356,-0.0313,1.01,0.495,1.89
